This is an account of results in PubChem BioAssay (Tox21).

Results filed as inconclusive are left out. Active and inactive are the calls of the source. Unless noted, calls follow the shape of the full dose curve.

Assay [1] is described as follows: Nuclear factor erythroid 2-related factor 2/antioxidant responsive element (Nrf2/ARE) small molecule agonists: luciferase reporter gene qHTS assay in human keratinocytes (AID 1919969). Also: nearly all actives have a fitted effect of over 35% in size.
The target of assay [2] is Gonadotropin-releasing hormone receptor (Homo sapiens) (UniProt P30968). Briefly: Human gonadotropin-releasing hormone receptor (GnRHR) small molecule agonists, calcium flux assay in GnRHR-HEK293 cells (AID 1920063). Also: nearly all actives have a fitted effect of over 35% in size. Also: potency is read from the fitted curve at half-maximal effect. In short, it runs like this:
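Fluorescence kinetics (480 nm excitation, 540 nm emission; 3 min, 1 s steps) report calcium mobilisation in human GnRHR-HEK293 cells in agonist mode. Dye incubation: 1 h, 37 C.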

The target of assay [3] is KiSS-1 receptor (Homo sapiens) (UniProt Q969F8). Briefly: Human kisspeptin (KISS1R) small molecule agonists, calcium flux assay in KISS1R-HEK293 cells (AID 1920064; active = well fitted activation curve with a large enough effect in the repeat runs; also: potency is read from the fitted curve at half-maximal effect). In short, it runs like this: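 Measures KISS1R agonism through calcium-sensitive dye fluorescence in stably transfected HEK293 cells, read for 3 min after pin-tool compound delivery; 15-point titrations in triplicate.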
Chain of KiSS-1 receptor (Homo sapiens) (Q969F8 whole entry, looked up): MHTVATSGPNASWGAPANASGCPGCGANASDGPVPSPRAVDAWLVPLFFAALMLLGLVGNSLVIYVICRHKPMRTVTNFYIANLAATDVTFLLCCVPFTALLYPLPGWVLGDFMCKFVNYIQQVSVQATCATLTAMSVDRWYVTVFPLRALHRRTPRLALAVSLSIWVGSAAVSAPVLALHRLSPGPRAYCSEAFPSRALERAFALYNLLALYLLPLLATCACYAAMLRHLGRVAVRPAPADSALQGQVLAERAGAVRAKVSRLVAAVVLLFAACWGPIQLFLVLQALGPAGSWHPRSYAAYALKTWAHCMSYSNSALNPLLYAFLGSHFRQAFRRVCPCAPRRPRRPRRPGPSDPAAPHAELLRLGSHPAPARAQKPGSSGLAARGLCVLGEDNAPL
Background: Calcium flux is commonly read through the fluorescence of an indicator in the cells.

Assay [4] in a line: G protein-coupled receptor (GPCR) small molecule agonists, calcium flux assay: HEK293 wild type cell line counter screen (AID 1920065). Also: potency is read from the fitted curve at half-maximal effect. In outline:
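Readout: fluorescence at 480 nm excitation/540 nm emission, sampled at 1 s intervals for 3 min. Cells had been cultured 18 h, then dye-loaded 1 h at 37 C before compound or ATP addition.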

A short description of assay [5]: p53 small molecule agonists, cell-based qHTS assay with human liver microsomes (AID 1963577). In short, it runs like this:
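p53RE-bla reporter cells were pre-incubated 5 h at 37 C, then treated with compounds plus human liver microsomes (0.5 mg/mL final) and NADPH (0.5 mg/mL final) for 16 h at 37 C. Beta-lactamase activity was read by LiveBLAzer fluorescence after 2 h at room temperature.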
On the technique in general: qHTS replaces the single test concentration by a dilution series.

A short description of assay [6]: p53 small molecule agonists, cell-based qHTS assay with rat liver microsomes: qHTS cell viability counter screen (AID 1963580). Also: nearly all actives have a fitted effect of over 45% in size. In short, it runs like this: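 Intracellular ATP, by CellTiter-Glo luminescence, defines viability. HCT-116 p53RE-bla cells, 4,000 per well, were compound-treated in the presence of rat liver microsomes and NADPH for 16 h at 37 C.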
A short description of assay [7]: p53 small molecule agonists, cell-based qHTS assay: qHTS cell viability counter screen (AID 1963581). Also: nearly all actives have a fitted effect of over 45% in size. In outline:
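In the same plates used for the p53 bla reporter, HCT-116 cells given compounds for 16 h at 37 C received CellTiter-Glo; luminescence was recorded 30 min later at room temperature.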

Assay [8] addresses 5-hydroxytryptamine receptor 2A (Homo sapiens) (UniProt P28223). The experiment in a line: 5-hydroxytryptamine receptor 2A (HTR2A) small molecule agonists, cell-based qHTS assay (AID 1963587). Also: nearly all actives have a fitted effect of over 30% in size. Also: potency is read from the fitted curve at half-maximal effect. In short, it runs like this: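 Kinetic calcium-flux fluorescence (2 min, 1 sec intervals) after compound addition in agonist mode. HTR2A-CHO cells were cultured 18 h, then dye-loaded 1 h at 37 C.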

In assay [9] the target is Muscarinic acetylcholine receptor M1 (Homo sapiens) (UniProt P11229). The experiment in a line: Cholinergic receptor muscarinic 1 (CHRM1) small molecule antagonists, cell-based qHTS assay (AID 1963588). Also: nearly all actives have a fitted effect of over 40% in size. Also: potency is read from the fitted curve at half-maximal effect. In outline: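 CHRM1-CHO calcium-flux assay, antagonist mode. Cells were seeded 18 h, dye-loaded 1 h at 37 C and given compound for 5 min at RT, then acetylcholine was added at 50nM. FDSS fluorescence was read 3 min; 15 concentrations, three runs.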
Chain of Muscarinic acetylcholine receptor M1 (Homo sapiens) (P11229 whole entry, looked up): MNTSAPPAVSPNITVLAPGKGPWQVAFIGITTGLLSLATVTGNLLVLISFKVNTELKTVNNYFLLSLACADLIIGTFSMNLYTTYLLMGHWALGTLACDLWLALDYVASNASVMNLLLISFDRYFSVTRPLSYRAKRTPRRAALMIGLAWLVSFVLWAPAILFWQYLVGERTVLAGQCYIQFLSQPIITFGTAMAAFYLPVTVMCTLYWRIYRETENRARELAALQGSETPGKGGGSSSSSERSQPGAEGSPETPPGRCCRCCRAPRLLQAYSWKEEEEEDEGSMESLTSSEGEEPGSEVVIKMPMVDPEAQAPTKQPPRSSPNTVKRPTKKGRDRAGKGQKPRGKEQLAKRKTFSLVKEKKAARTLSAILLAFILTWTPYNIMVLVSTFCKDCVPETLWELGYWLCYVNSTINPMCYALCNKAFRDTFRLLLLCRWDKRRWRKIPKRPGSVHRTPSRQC

Assay [10] shares this target. The experiment in a line: Cholinergic receptor muscarinic 1 (CHRM1) small molecule agonists, cell-based qHTS assay (AID 1963589). Also: nearly all actives have a fitted effect of over 35% in size. Also: potency is read from the fitted curve at half-maximal effect. In outline:
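Each compound was tested at 15 concentrations across three independent runs on dye-loaded CHO cells stably expressing human CHRM1, reading intracellular calcium fluorescence kinetically at 1 sec intervals.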

Assay [11] in a line: cAMP Responsive Elements (CRE) small molecule agonists, cell-based qHTS assay (AID 1963590). In short, it runs like this: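 Cell line: CRE-bla HEK 293T; medium DMEM/10% dialyzed FBS/0.1 mM NEAA/1 mM pyruvate/25 mM HEPES; 3 h compound exposure; beta-lactamase FRET readout after 2 h substrate loading at RT.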
Assay [12] in a line: cAMP Responsive Elements (CRE) small molecule antagonists, cell-based qHTS assay (AID 1963591; active = well fitted inhibition curve with a large enough effect in the signal ratio in the repeat runs, not every such curve was filed as active; the % refers to the signal ratio). In outline:
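Inhibition of NKH477-driven (0.25 uM final) CRE-beta-lactamase signal in HEK293T cells, 3 h compound exposure at 37 °C, detected by FRET substrate fluorescence.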

The target of assay [13] is Beta-2 adrenergic receptor (Homo sapiens) (UniProt P07550). Briefly: Adrenergic beta2 receptor (ADRB2) small molecule antagonists, cell-based qHTS assay (AID 1963592). Also: series mostly up to about 92 µM; nearly all actives have a fitted effect of over 50% in size. In short, it runs like this:
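Cells (CHO, stable ADRB2 overexpression) incubated 18-20hr at 37C; compounds added from DMSO; agonist mix (1nM isoproterenol, 100uM IBMX, 25uM Ro-20-1724) added; 0.5hr RT; d2-cAMP and anti-cAMP-cryptate added; 1hr RT; 665/615 nm read.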

Assay [14] has the same target. The experiment in a line: Adrenergic beta2 receptor (ADRB2) small molecule agonists, cell-based qHTS assay (AID 1963593).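 Also: CHO cells stably overexpressing human ADRB2.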 In outline: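 CHO cells stably over-expressing ADRB2 were plated overnight at 37C, then dosed with compounds plus a stimulation mix containing 100uM IBMX and 25uM Ro-20-1724 for 0.5hr at room temperature. cAMP was measured by HTRF competition, 1hr.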

The target of assay [15] is D(2) dopamine receptor (Homo sapiens) (UniProt P14416). Briefly: Dopamine D2 receptor (DRD2) small molecule agonists, cell-based qHTS assay (AID 1963594). Also: nearly all actives have a fitted effect of over 35% in size. In short, it runs like this:
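cAMP accumulation in DRD2-HEK293 cells measured by HTRF after 1 h detection; compounds added 10 min before NKH477 (200nM […]) forskolin-analogue stimulation, 30 min at room temperature, with Ro20-1724 present at 0.1 mM final.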

Assay [16] shares this target. Briefly: Dopamine D2 receptor (DRD2) small molecule antagonists, cell-based qHTS assay (AID 1963595; active = well fitted inhibition curve with a large enough effect in the signal ratio in the repeat runs, with a control signal flat; the % refers to the signal ratio; also: potency is read from the fitted curve at half-maximal effect). In outline:
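HEK293 cells stably expressing DRD2, preincubated with 0.1 mM Ro20-1724 and compounds 10 min, were stimulated with 200 nM NKH477 plus 12 nM quinpirole for 30 min at room temperature; cAMP measured by HTRF (665/620 nm).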

Assay [17] can be described thus: p53 small molecule agonists, cell-based qHTS assay with human liver microsomes: qHTS cell viability counter screen (AID 1963579). Also: nearly all actives have a fitted effect of over 45% in size. In outline: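 p53RE-bla cells (4,000/well) were pre-incubated 5 h at 37 C, then given compounds in DMSO plus human liver microsomes (0.5 mg/mL final) and NADPH (0.5 mg/mL final) for 16 h at 37 C. Viability was read by CellTiter-Glo luminescence.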

In assay [18] the target is 5-hydroxytryptamine receptor 2A (Homo sapiens) (UniProt P28223). The experiment in a line: 5-hydroxytryptamine receptor 2A (HTR2A) small molecule antagonists, cell-based qHTS assay (AID 1963586). Also: nearly all actives have a fitted effect of over 45% in size. In short, it runs like this:
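Antagonist-mode intracellular calcium assay: DOI (4 nM) added after 5 min compound pre-incubation at room temperature to dye-loaded HTR2A-CHO cells. Fluorescence followed for 3 min, sampled every second.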

Assay [19] can be described thus: p53 small molecule agonists, cell-based qHTS assay with rat liver microsomes (AID 1963578). Also: potency is read from the fitted curve at half-maximal effect. In outline: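 p53RE-bla cells were exposed to compounds together with rat liver microsomes (0.5 mg/mL final) and NADPH (0.5 mg/mL final) for 16 h at 37 C, then read by LiveBLAzer beta-lactamase fluorescence after 2 h at room temperature.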
Assay [20] in a line: p53 small molecule agonists, cell-based qHTS assay (AID 1963582; active = well fitted activation curve with a large enough effect in the signal ratio in the repeat runs, not every such curve was filed as active; the % refers to the signal ratio). In short, it runs like this:
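Compounds are pin-transferred in DMSO onto p53RE-bla cells and incubated 16 h at 37 C. The B/G FRET beta-lactamase substrate is then applied for 2 h at RT and fluorescence recorded.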

Chain of 5-hydroxytryptamine receptor 2A (Homo sapiens) (P28223 whole entry, looked up): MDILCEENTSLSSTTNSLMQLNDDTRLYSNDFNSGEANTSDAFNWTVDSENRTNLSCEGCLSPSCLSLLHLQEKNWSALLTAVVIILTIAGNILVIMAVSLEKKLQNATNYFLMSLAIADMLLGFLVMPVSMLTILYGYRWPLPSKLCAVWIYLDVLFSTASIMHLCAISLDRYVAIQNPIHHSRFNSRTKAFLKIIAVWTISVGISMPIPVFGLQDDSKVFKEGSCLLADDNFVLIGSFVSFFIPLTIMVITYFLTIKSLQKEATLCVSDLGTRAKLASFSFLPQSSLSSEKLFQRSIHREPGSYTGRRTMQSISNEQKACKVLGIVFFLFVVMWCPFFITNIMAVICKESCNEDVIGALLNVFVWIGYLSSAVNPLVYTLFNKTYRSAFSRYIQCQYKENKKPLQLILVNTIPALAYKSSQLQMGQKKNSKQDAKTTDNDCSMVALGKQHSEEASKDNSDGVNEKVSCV
Chain of D(2) dopamine receptor (Homo sapiens) (P14416 whole entry, looked up): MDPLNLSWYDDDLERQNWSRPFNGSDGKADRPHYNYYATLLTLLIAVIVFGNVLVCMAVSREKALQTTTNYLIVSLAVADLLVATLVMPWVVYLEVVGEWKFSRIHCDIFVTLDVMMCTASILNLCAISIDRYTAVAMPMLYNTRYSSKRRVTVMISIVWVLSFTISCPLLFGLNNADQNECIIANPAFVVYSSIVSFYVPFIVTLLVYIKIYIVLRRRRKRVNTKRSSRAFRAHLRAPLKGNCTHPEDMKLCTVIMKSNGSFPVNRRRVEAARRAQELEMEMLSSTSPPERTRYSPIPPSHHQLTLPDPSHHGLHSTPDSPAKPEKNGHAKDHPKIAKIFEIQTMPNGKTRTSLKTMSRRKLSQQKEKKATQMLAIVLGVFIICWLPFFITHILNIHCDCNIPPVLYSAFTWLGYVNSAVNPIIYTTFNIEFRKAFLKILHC
Chain of Beta-2 adrenergic receptor (Homo sapiens) (P07550 whole entry, looked up): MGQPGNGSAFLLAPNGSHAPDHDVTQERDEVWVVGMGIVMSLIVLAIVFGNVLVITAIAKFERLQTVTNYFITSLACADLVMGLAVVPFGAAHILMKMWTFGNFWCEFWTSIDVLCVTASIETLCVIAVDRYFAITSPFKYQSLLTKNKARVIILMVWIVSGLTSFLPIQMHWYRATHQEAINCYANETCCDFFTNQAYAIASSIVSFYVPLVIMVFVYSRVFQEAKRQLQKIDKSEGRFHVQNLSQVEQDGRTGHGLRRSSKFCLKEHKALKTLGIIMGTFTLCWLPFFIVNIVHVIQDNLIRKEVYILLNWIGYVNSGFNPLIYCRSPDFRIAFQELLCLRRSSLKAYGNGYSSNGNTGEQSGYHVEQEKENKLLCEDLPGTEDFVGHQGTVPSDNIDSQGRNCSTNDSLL
Chain of Gonadotropin-releasing hormone receptor (Homo sapiens) (P30968 whole entry, looked up): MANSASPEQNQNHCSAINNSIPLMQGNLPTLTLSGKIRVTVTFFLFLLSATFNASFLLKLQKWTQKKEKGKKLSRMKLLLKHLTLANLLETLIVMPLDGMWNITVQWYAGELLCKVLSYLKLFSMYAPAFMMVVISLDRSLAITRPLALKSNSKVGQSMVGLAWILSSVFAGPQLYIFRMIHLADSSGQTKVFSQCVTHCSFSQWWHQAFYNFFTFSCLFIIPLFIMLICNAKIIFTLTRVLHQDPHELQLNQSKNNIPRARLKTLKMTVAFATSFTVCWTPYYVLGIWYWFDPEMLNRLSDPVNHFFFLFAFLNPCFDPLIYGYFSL

On to `CCCCCCCCCCCCN1CCCC1=O`, for which the Potency result in assay [1], in [2], in assay [3], in [4], in [5] and in assay [6] was “inactive” in each case. Moreover, the Potency result in assay [7], in assay [8], in [9], in assay [10], in [11] and in assay [12] was “inactive” throughout. Moreover, the Potency result in [13], in assay [14], in [15] and in assay [16] was “inactive” each time.

On to `CCCC(=O)OC[C@@H](OC(=O)CCC)[C@@H](OC(=O)CCC)[C@H](Cn1c2nc(=O)[nH]c(=O)c-2nc2cc(C)c(C)cc21)OC(=O)CCC`, for which the Potency entry in assay [1], in assay [5], in assay [17], in assay [6], in assay [7] and in assay [18] was “inactive” in each case. Further, the Potency entry in assay [9], in assay [13] and in assay [15] was “inactive” each time. For the same compound, the Potency was 7.56 µM (active) in assay [2]; 16.9 µM (active) in assay [3]; 15.1 µM (active) in assay [4]; 23.9 µM (active) in assay [8]; 19 µM (active) in [10].

Take `c1ccc(Cc2ccccc2)cc1`: the Potency entry in [1], in assay [2], in [3], in assay [4], in assay [19] and in assay [17] was “inactive” throughout. Also, the Potency entry in [6], in assay [20], in assay [18], in assay [8], in assay [9] and in assay [10] was “inactive” in each case. For the same compound, the Potency result in assay [11], in assay [12], in assay [13], in [15] and in assay [16] was “inactive” throughout.

For the compound `C#C[C@]1(O)CC[C@H]2[C@@H]3CCc4cc(OC5CCCC5)ccc4[C@H]3CC[C@@]21C`, the Potency result in assay [1], in assay [2], in assay [3], in [4], in assay [5] and in [6] was “inactive” in each case. Besides, the Potency result in assay [7], in assay [20], in [18], in assay [8], in assay [10] and in assay [12] was “inactive” in each case. Besides, the Potency result in [13], in assay [14] and in assay [15] was “inactive” throughout.

Take `CSc1ccc2c(c1)C(N1CCN(C)CC1)Cc1ccccc1S2` (stereo not given): the Potency entry in assay [1], in assay [2], in [3], in assay [4], in assay [5] and in assay [17] was “inactive” in each case. The Potency entry in assay [6], in [7], in assay [8], in assay [10], in assay [13] and in assay [15] was “inactive” each time. Besides, the Potency in assay [9] was 0.729 µM (active); in assay [16] it was 0.0473 µM (active).

As for `COC(=O)C1=C(C)NC(COC(N)=O)=C(C(=O)OC(C)C)C1c1cccc(Cl)c1Cl` (stereo not given), the Potency entry in assay [1], in [2], in assay [3], in assay [4], in assay [17] and in assay [6] was “inactive” in each case. In addition, the Potency entry in assay [7], in [8], in assay [9], in [10] and in assay [12] was “inactive” throughout. For the same compound, in assay [19], the Potency is 19.9 µM (active).

As for `O=C1Cc2cc(CCN3CCN(c4nsc5ccccc45)CC3)c(Cl)cc2N1`, the Potency result in assay [1], in assay [2], in assay [3], in assay [4], in [5] and in assay [17] was “inactive” in each case. The Potency entry in assay [6], in assay [8], in assay [10], in [11] and in assay [13] was “inactive” in each case. Besides, the Potency in assay [9] was 5.16 µM (active).

As for `CNS(=O)(=O)c1cc(C(=O)N2CCC(CCN3C4CCC3CC(n3c(C)nc5ccccc53)C4)(c3cccc(F)c3)CC2)c(Cl)cc1F` (stereo not given), the Potency result in [1], in [2], in assay [3], in assay [4], in assay [19] and in assay [17] was “inactive” each time. In addition, the Potency result in assay [6], in assay [7], in assay [18], in [8], in assay [10] and in assay [13] was “inactive” throughout. In addition, the Potency result in assay [14], in [15] and in assay [16] was “inactive” in each case.
